Here are results for 40 compounds from PubChem BioAssay (NCATS).

The nature of the assay: qHTS profiling of the MIPE4 collection as inhibitors of Plasmodium falciparum (3D7) proliferation (AID 743344).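 Also: scaled between DMSO vehicle wells and 0.29 µM artemisinin as full inhibition.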 The settings on record: P. falciparum 3D7 in erythrocytes, SYBR Green DNA fluorescence, 72 h; at 28.5 µM unless noted. From the text: Plasmodium falciparum is a virulent malarial parasite that kills 1-2 million people worldwide each year. Transmitted by mosquitoes, the sporozoite form of the parasite enters the blood stream to infect hepatocytes, where they become merozoites that infect red blood cells (erythrocytes). Within erythrocytes, merozoites begin a […] cycle of growth and division, after which the parasite is released to infect new red blood cells. Gametocytes, which form within erythrocytes as well, circulate in the bloodstream and are ingested by the mosquito, thereby completing the life cycle. To profile malarial isolates for differential chemical responses and to identify inhibitors of malarial growth, an assay that measures P. falciparum growth and replication within erythrocytes was employed. This assay uses a DNA binding fluorescent dye (SYBR Green) to detect parasite DNA following cell lysis. Because mature erythrocytes lack DNA, only Plasmodium-derived DNA is detected.
The SYBR Green viability assay was adapted from a method described previously (Plouffe et al., 2008). For screening 3 ul culture medium was dispensed into 1536 well black clear bottom plates (Aurora Biotechnologies) using a Multidrop Combi (Thermo Fisher Scientific Inc.), 23 nL compounds in DMSO were added by a pin tool (Kalypsys), and 5 ul of erythrocytes infected with P. falciparum (0.3% parasitemia, 2.5% hematocrit final concentration) were added. The plates were incubated at 37 C in a humidified incubator in 5% CO2 for 72 h, and 2 ul lysis buffer (20 mM Tris HCl, 10 mM EDTA, 0.16% saponin, 1.6% triton X, 10X SYBR Green I supplied as 10,000X […] by Invitrogen) was added to each well. The plates were mixed for 25 sec with gentle shaking and incubated overnight at room temperature in the dark. The following morning, fluorescence intensity at 485(14) nm excitation and 535(25) nm emission wavelengths was measured on an EnVision (Perkin Elmer) plate reader. Plate reads were normalized relative to the control inhibitor (0.29 uM artemisinin) and vehicle (DMSO) wells present on each plate and then corrected by an algorithm using vehicle-only control plates at the beginning and end of the compound plate stack.
In turn, `CS(=O)(=O)c1ccc(C2=C(c3ccccc3)C(=O)OC2)cc1` came in with a parasite growth, % of DMSO control of 94.3%. As to `CCC[C@@H](NC(=O)[C@@H]1[C@H]2CCC[C@@H]2CN1C(=O)[C@@H](NC(=O)[C@@H](NC(=O)c1cnccn1)C1CCCCC1)C(C)(C)C)C(=O)C(=O)NC1CC1`, the parasite growth, % of DMSO control came out at 9.1%.

In turn, `CCn1c(-c2nonc2N)nc2cncc(CNC3CCNCC3)c21` gave a parasite growth, % of DMSO control of 45.1%. Turning to `O=C(O)C1=CC(O)C(O)[C@H](O)C1` (stereo not given in full), the parasite growth, % of DMSO control was 92.4%. For the compound `N#CC1(c2cccc(C(=O)Nc3cc(Oc4ccc5nc(NC(=O)C6CC6)sc5n4)ccc3F)c2Cl)CC1`, the parasite growth, % of DMSO control came out at 14.7%.

`COc1cc([C@@H]2c3cc4c(cc3[C@@H](O[C@@H]3O[C@@H]5CO[C@@H](C)O[C@@H]5[C@H](O)[C@@H]3O)[C@H]3COC(=O)[C@H]23)OCO4)cc(OC)c1O` gave a parasite growth, % of DMSO control of 10.3%.

`CN1CCN2c3ncccc3Cc3ccccc3C2C1` (stereo not given): the parasite growth, % of DMSO control turned out to be 85.3%. Under `Cc1ccccc1C(C(=O)NC1CCCCC1)N(C(=O)CNc1ccc(C#N)cc1)c1cccc(F)c1` (stereo not given) stands 145%; under `C=CC(=O)Nc1cccc(Sc2nc(Nc3ccc(N4CCN(C)CC4)cc3)ncc2Cl)c1`, 4.12%. Under `CCN(CCO)CCCOc1ccc2c(Nc3cc(CC(=O)Nc4cccc(F)c4)[nH]n3)ncnc2c1` stands 9.18%. Under `Nc1ccc(-c2ccc3ncc4ccc(=O)n(-c5cccc(C(F)(F)F)c5)c4c3c2)cn1` stands 4.25%.

On to `FC(F)(F)c1ccc(C=Cc2nc(COc3ccc(CCCCn4ccnn4)cc3)co2)cc1`, for which the parasite growth, % of DMSO control is 77.3%. As to `COc1nccc(-c2c(-c3ccc(F)cc3)ncn2C2CCNCC2)n1`, the parasite growth, % of DMSO control amounted to 36.4%. The result for `CCC(C)SSc1ncc[nH]1` (stereo not given) reads 86.2%; that for `COc1ccc(-c2ccc3ncc4c(c3c2)n(-c2ccc(N3CCNCC3)c(C(F)(F)F)c2)c(=O)n4C)cn1`, 7.25%; that for `COc1ccc(-c2cc(=O)c3c(O)cc(O[C@@H]4O[C@H](CO[C@@H]5O[C@@H](C)[C@H](O)[C@@H](O)[C@@H]5O)[C@@H](O)[C@H](O)[C@@H]4O)cc3o2)cc1O`, 30.1%. In turn, `CC(C)(C)c1nc(-c2cccc(NS(=O)(=O)c3c(F)cccc3F)c2F)c(-c2ccnc(N)n2)s1` registered a parasite growth, % of DMSO control of 18.2%. `CC(=O)N1CCN(c2ccc(OCc3nn(C)c(C)c3-c3cccc4c(CCCOc5cc(C)c(Cl)c(C)c5)c(C(=O)O)n(Cc5cccnc5)c34)cc2)CC1` gave a parasite growth, % of DMSO control of 5.72%. Turning to `CC1(C)[C@H]2CC[C@]3(C)[C@@H](C(=O)C=C4[C@@H]5C[C@@](C)(C(=O)O)CC[C@]5(C)CC[C@]43C)[C@@]2(C)CC[C@@H]1O`, the parasite growth, % of DMSO control was 93.2%. Under `COc1ccc(CCN(C)CCCOc2ccc(S(=O)(=O)c3[nH]c4ccccc4c3C(C)C)cc2)cc1OC` stands 31.8%; under `Cc1cc(-c2ncc(CC(=O)Nc3ccc(-c4cnccn4)cn3)cc2C)ccn1`, 36.5%.

Compound `Cc1ccc2c(c1)C(=O)[C@]1(O)CCN(c3ccccc3)C1=N2` displayed a parasite growth, % of DMSO control of 70.4%.

For `CN(C)c1ccccc1CN1CCCN(Cc2ccccc2N(C)C)C1c1ccncc1`, the parasite growth, % of DMSO control amounted to 17.2%. The result for `CN[C@H]1[C@@H](O[C@@H]2[C@H](O[C@@H]3[C@@H](O)[C@@H](O)[C@@H](N=C(N)N)[C@@H](O)[C@@H]3N=C(N)N)O[C@H](C)[C@@]2(O)C=O)O[C@@H](CO)[C@@H](O)[C@H]1O` reads 99% [at 9.64 µM]. The result for `CN[C@@H]1CN(c2ccc3c(=O)c(C(=O)O)cn(-c4nccs4)c3n2)C[C@@H]1OC` reads 9.37% [at 9.64 µM]; that for `COc1ccc2nc3cc(Cl)ccc3c(Nc3cc(CN4CCCC4)c(O)c(CN4CCCC4)c3)c2n1`, 7.61%; that for `COc1ccc(-c2cc3nccn3c(Nc3ncccc3C(N)=O)n2)cc1OC`, 4.5%. Under `Cc1cc(C(C)Nc2ccccc2)c2nc(N3CCOCC3)cc(=O)n2c1` (stereo not given) stands 11.8%; under `O=C(O)C1=NC(C(=O)O)CC(C=CN2c3cc(O)c(OC4OC(CO)C(O)C(O)C4O)cc3CC2C(=O)O)=C1` (stereo not given), 93%. `CC(C)C[C@@H](C(=O)N[C@H](C(=O)OC1CCCC1)c1ccccc1)[C@H](O)C(=O)NO` came in with a parasite growth, % of DMSO control of 15.1%. Under `NS(=O)(=O)c1cc(Cl)c(Cl)c(S(N)(=O)=O)c1` stands 101%; under `O=C1NC(=O)C(c2cnc3ccccn23)=C1c1cn2c3c(cccc13)CN(C(=O)N1CCOCC1)CC2`, 22.1%; under `CC1CCN(c2cc(N3CCN(C)CC3)ccc2NC(=O)c2cc(C#N)c[nH]2)CC1`, 39.9%. As for `O=C(Nc1cccc(Cl)c1)Nc1ncc(CCNc2ncnc3ccsc23)s1`, the parasite growth, % of DMSO control was determined as 15.2%. Under `COc1c(C)c2c(c(O)c1CC=C(C)CCC(=O)OCCN1CCOCC1)C(=O)OC2` stands 16.6%.

As to `Oc1ccc(C=Cc2cc(O)cc(O)c2)cc1`, the parasite growth, % of DMSO control was 49.1%. In turn, `NCC1CCC(C(=O)O)CC1` (stereo not given) yielded a parasite growth, % of DMSO control of 428%. The result for `CC(C)CN(C[C@@H](O)[C@H](Cc1ccccc1)NC(=O)O[C@H]1CO[C@H]2OCC[C@H]21)S(=O)(=O)c1ccc(N)cc1` reads 42.7%. The result for `CC(=O)NCCC(=O)N[C@@H](CCC(N)=O)C(=O)N[C@@H](CO)C(=O)N[C@@H](CCC(N)=O)C(=O)N[C@@H](CCC(N)=O)C(=O)N[C@H](C(=O)N[C@@H](Cc1ccccc1)C(=O)N[C@]1(C)CCCCCCC=CCCC[C@@](C)(C(=O)N[C@@H](CCC(N)=O)C(=O)N[C@@H](CC(N)=O)C(N)=O)NC(=O)[C@H](CC(C)C)NC(=O)[C@H](CC(C)C)NC(=O)[C@@H](CCCNC(=N)N)NC(=O)[C@H](Cc2c[nH]c3ccccc23)NC(=O)[C@H](CC(C)C)NC(=O)[C@H](CC(N)=O)NC1=O)[C@H](C)O` reads 86.3%. For the compound `CO[C@H]1/C=C\O[C@@]2(C)Oc3c(C)c(O)c4c(O)c(c(C=NN5CCN(C6CCCC6)CC5)c(O)c4c3C2=O)NC(=O)C(C)=CC=C[C@H](C)[C@H](O)[C@@H](C)[C@@H](O)[C@@H](C)[C@H](OC(C)=O)[C@H]1C`, the parasite growth, % of DMSO control amounted to 4.38%.
